The results in this text go back to PubChem BioAssay AID504332 (National Center for Advancing Translational Sciences (NCATS), 2011).

Screen size: about 350,000 compounds; about 31,000 (8.9%) were called active. Another 15% or so got no clear call; they are omitted. The list comes from a sample in which actives are over-represented; it also holds similar structures and randomly drawn compounds. A number with no mark means an inactive call. Calls follow the shape of the dose curve; as a rule, active = well fitted inhibition curve with a large enough effect; inconclusive = small, poorly fitted or top-dose-only effect; inactive = no such curve, though single readings can be large or run the other way.
% is scaled to controls: 0 for no effect and ±100 for the full control effect; potency is read from the fitted curve at half-maximal effect.

Chain of Histone-lysine N-methyltransferase EHMT2 (Homo sapiens) (Q96KQ7 913-1193 limits assumed): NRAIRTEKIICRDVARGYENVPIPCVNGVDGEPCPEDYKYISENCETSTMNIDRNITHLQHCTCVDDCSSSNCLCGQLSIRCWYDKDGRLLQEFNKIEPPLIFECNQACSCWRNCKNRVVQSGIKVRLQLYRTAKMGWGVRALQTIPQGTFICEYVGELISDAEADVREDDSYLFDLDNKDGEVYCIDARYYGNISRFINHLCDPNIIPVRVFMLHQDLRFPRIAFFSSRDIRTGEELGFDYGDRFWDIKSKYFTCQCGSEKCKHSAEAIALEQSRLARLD

The target of this experiment is Histone-lysine N-methyltransferase EHMT2 (Homo sapiens) (UniProt Q96KQ7). Briefly: qHTS Assay for Inhibitors of Histone Lysine Methyltransferase G9a. Also: nearly all actives have a fitted effect of over 75% in size. Particulars: G9a H3K9 monomethylation, AlphaScreen, 2 h; series mostly up to 59 µM; activity, negative = inhibition: at the top concentration. In short, it runs like this:
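Using a bead-based AlphaScreen, monomethylated H3K9 product from 2 h room-temperature reactions (G9a 20 nM, peptide 500 nM, SAM 20 uM) was detected with 0.5 ug/mL rabbit anti-H3K9me1 antibody.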
Consider `CC(=O)Oc1ccc(N(C(C)=O)S(=O)(=O)c2ccc3ccccc3c2)cc1Br`, for which the “activity, negative = inhibition” value was -1.32% [at 102 µM].
Same read-out and setting: as for `CSc1cccc(NC(=O)CN2C(=O)CCc3cc(S(=O)(=O)N4CCCCC4)ccc32)c1`, the figure is -38.2%.
Regarding `CCCN1CCN(C(=O)CCCNC(=O)c2ccc(Cl)cc2)CC1`, the “activity, negative = inhibition” value is -12.5% [at 102 µM].
For `CC(C)c1ccc(NC2CCCN(C(=O)c3ccncc3)C2)cc1` (stereo unspecified), the activity, negative = inhibition is 13.6% [at 102 µM].
As for `CCOc1ccc(-c2cc3nc(C4CCN(C(=O)OC(C)(C)C)CC4)c(C(=O)Nc4ccc(C(=O)OC)cc4)cn3n2)cc1`, the “activity, negative = inhibition” value is -20.7%.
For `Cc1ccc(S(=O)(=O)N(CC(=O)Nc2ccc(Cl)cc2Cl)c2ccccc2C)cc1`, the “activity, negative = inhibition” value is 23.4%.
Still for that read-out and setting: under `CCOc1ccc(C2C(C(=O)Nc3ccc(Cl)cc3)=C(C)Nc3nc(C(F)(F)F)nn32)cc1` (stereo unspecified) stands -12%; under `COc1ccccc1CNC(=O)CCn1c(=O)c2ccccc2n(CC(=O)Nc2cccc(Cl)c2)c1=O`, -25%.
Take `Cc1ccc(-c2cnc(NCc3ccc(C(C)C)cc3)n2C)cc1`: the Potency was 2.82 µM (active).
In the case of `Cc1ccc(OCc2n[nH]c(=S)n2-c2ccccc2)cc1`, the Potency is 1.58 µM (active).
For `CC(C)(C)OC(=O)NCCCCCNC(=O)c1[nH]cnc1C(=O)Nc1nccs1`, the activity, negative = inhibition is 3.9% [at 0.501 µM].
On to `Cc1cc(C(C)(C)C)cc(S(=O)(=O)Nc2ccc(C(=O)O)cc2)c1C`, for which the “activity, negative = inhibition” value is -12.7% [at 102 µM].
As for `CCOc1ccc(C(=O)Nc2cc(Cl)ccc2-n2cncn2)cc1OC`, the Potency was 15.8 µM (active).
As to `Cc1c(CNC2CCCCC2)c(C(=O)O)c(C)n1Cc1cccc(Cl)c1`, the “activity, negative = inhibition” value was -3.25%.
For `CCCOc1ccc(C(=O)NCCc2ccccc2)cc1`, the “activity, negative = inhibition” value was 3.8% [at 102 µM].
The same measure, in the same setting: as for `COc1ccc(C(=O)CSc2c(C(C)C)cnc3c2c(=O)n(C)c(=O)n3C)cc1`, the figure is -3.65%; as for `COC(=O)c1ccc(NC(=O)c2cccc3c2C(=O)N(C2CCCCC2)C3)cc1`, 3.3%; as for `Cc1ccc(-c2csc(NC(=O)Cc3cccs3)n2)cc1C`, -13.1% [at 102 µM].
Still for that read-out and setting: under `Cc1cccc(-c2oc3ccc(-c4ccc5c(c4)OCO5)cc3c2C#Cc2cncn2C)c1` stands 7.97% [at 0.501 µM].
Take `COC(=O)C1=C(NC(=O)C(C)(C)C)CCS1`: the Potency is 1.41 µM (active).
In the case of `CCN(C(=O)Cn1cnc2sc(C)c(S(=O)(=O)N3CCN(c4ncccn4)CC3)c2c1=O)c1ccccc1F`, the “activity, negative = inhibition” value is 1.78%.
Consider `O=C(CN1CCN(c2ccc(O)cc2)CC1)Nc1ccc(-c2ccccc2)cc1`, for which the Potency is 11.2 µM (active).
As to `O=C(Nc1ccc(N2CCOCC2)cc1)c1ccc(-c2ccccc2[N+](=O)[O-])o1`, the Potency is 17.8 µM (active).
Consider `CCSc1nc(C)c(CCOc2cccc(C)c2)c(=O)[nH]1`, for which the “activity, negative = inhibition” value was -3.47%.
On the same count and under the same terms, as for `C=CCOc1ccc(/C=C/C(=O)OC(C)C(=O)Nc2ccc(NC(C)=O)cc2)cc1` (stereo unspecified), the figure is -0.879% [at 102 µM]; as for `O=C(Cc1cccs1)Nc1nnc(SCc2ccc(F)cc2)s1`, 17.6% [at 102 µM].
For `COc1ccc(NC(=O)CSc2ncnc3[nH]ncc23)cc1`, the “activity, negative = inhibition” value was 6.21% [at 102 µM].
Take `CCS(=O)(=O)N1Cc2ccccc2CC1C(=O)Nc1ccc(OC)cc1OC` (stereo unspecified): the “activity, negative = inhibition” value was 17.4% [at 102 µM].
Regarding `O=C1[C@@H]2C(Cc3ccc(O)cc3)NC3(C(=O)Nc4ccc(F)cc43)[C@@H]2C(=O)N1c1ccc(F)cc1` (stereo partly specified), the activity, negative = inhibition is -37.6% [at 12.7 µM].
Same read-out and setting: as for `Cc1ccccc1C(=O)NCCN=C1NS(=O)(=O)c2ccccc21`, the figure is -41.3% [at 102 µM].
With `COc1cccc(C(=O)N(Cc2cccc(Cl)c2)Cc2ccco2)c1`, the “activity, negative = inhibition” value was -21.4%.
On the same count and under the same terms, under `CCC(=O)c1ccc(OCC(O)CN2C(=O)NC(C)(C)C2=O)cc1` (stereo unspecified) stands -1.44% [at 102 µM].
As for `CC(=O)c1c(N)n(C)c(=O)n(C)c1=O`, the “activity, negative = inhibition” value is 17.5%.
The same measure, in the same setting: under `COc1ccc2cc(-c3nc(Cl)c4c5c(sc4n3)CC(C)CC5)c(=O)oc2c1` (stereo unspecified) stands 8.14%.
For the compound `COc1cc(OC)cc(C(=O)NCC(=O)N2CCCCCCC2)c1`, the “activity, negative = inhibition” value is 12.1% [at 12.7 µM].
For the compound `CCc1nnc(NC(=O)c2c(O)c3c([nH]c2=O)CCCC3)s1`, the “activity, negative = inhibition” value was 27.8%.
As to `CCN(CC)c1ccc(NC(=O)CCc2nnc3ccc(N4CCCCC4)nn23)c(C)c1`, the Potency was 44.7 µM (active).
For the compound `CCc1nccn1S(=O)(=O)c1cc(Br)ccc1Br`, the “activity, negative = inhibition” value was 4.79%.
Take `CCOc1ccc(CCNC(=O)CN(c2ccc(C)cc2)S(=O)(=O)N(C)C)cc1OCC`: the “activity, negative = inhibition” value is 5.66%.
On the same count and under the same terms, as for `Cc1ccc(-n2nc3cc(Cl)c(NC(=O)c4ccco4)cc3n2)cc1`, the figure is -40.1%; as for `CCOc1ccccc1NC(=O)COc1ccc(S(=O)(=O)N2CCCC2)cc1`, 32.9% [at 102 µM].
As for `COc1ccc(OCc2nnc3n2N=C(c2ccccc2)C(CC(=O)O)S3)cc1` (stereo unspecified), the Potency was 1.58 µM (active).
As to `CC1CC(C)CN(C(=O)COC(=O)c2ccc3ncsc3c2)C1` (stereo unspecified), the “activity, negative = inhibition” value was -10.9% [at 12.7 µM].
As for `N#Cc1ccc(OCC(=O)NC(=O)NC2CCS(=O)(=O)C2)cc1` (stereo unspecified), the “activity, negative = inhibition” value is -2.17% [at 12.7 µM].
As for `CCOc1ccc(C(=O)CCC(=O)NC2=NCCS2)cc1`, the “activity, negative = inhibition” value was 2.24% [at 0.501 µM].
For `CC1CN(C(=O)N2CCC(C(=O)NCc3cccs3)CC2)c2ccccc2O1` (stereo unspecified), the “activity, negative = inhibition” value is 5.28%.
